POLH inh: inhibitors of human DNA polymerase eta. Q9Y253. recombinant Pol eta, fluorescent DNA replication assay. Potency, µM (titrated, usually from 114 µM), usual class: inhibitors. 390,000 compounds, 1.2% hits. AID 588591
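Pol eta (10 nM) was preincubated with compounds for 15 min at room temperature, after which fluorescent replication substrate (50 nM final) was added to start the reaction. Fluorescence was read kinetically at 0 and 10 min.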
WRN helicase inh: blocks human WRN helicase; WRN helicase unwinding, fluorescent forked duplex, kinetic; Potency, µM (top dose mostly 114 µM), actives largely listed as inhibitors; 360,000 compounds, 0.46% hits; AID 651768; also: nearly all actives have a fitted effect of over 55% in size
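Kinetic fluorescence helicase assay: unwinding of a quenched forked DNA duplex (100 nM final) with 2 mM ATP final raises red fluorescence (525/598 nm). Compounds sat 15 min at room temperature with 20 nM WRN beforehand.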
POLI inh: DNA polymerase iota (human) inhibition; Q9UNA4; Pol iota fluorescent replication assay, 10 min; Potency, µM (top dose mostly 115 µM), most hits filed as inhibitors; 390,000 compounds, 1% hits
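Fluorescent replication assay read twice, at 0 min and 10 min after adding 50 nM (final) substrate. Enzyme (10 nM) and compounds were first incubated 15 min at room temperature; enzyme-free buffer wells were negative controls.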
Pol kappa inh: inhibitors of human DNA polymerase kappa. purified Pol kappa, fluorescent DNA synthesis assay, 10 min. Potency, µM (top dose mostly 107 µM), hits mostly inhibitors. 400,000 compounds, 0.53% hits
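10 nM Pol kappa was preincubated with compounds for 15 min at room temperature. Reaction started with 50 nM (final) substrate. Fluorescence read kinetically at 0 and 10 min.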
POLB inh: inhibitors of human DNA polymerase beta | P06746 | Pol beta primer extension/strand displacement, fluorescence kinetic | Potency, µM (titrated, usually from 114 µM), hits mostly inhibitors | 340,000 compounds, 1.3% hits | AID 485314
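Enzyme-only controls used 10 nM Pol beta; buffer lacking enzyme served as negative control. Compound preincubated 15 min, then 50 nM substrate added; 0 and 10 min reads at room temperature.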
PI5P4K alpha inh: blocks human PI5P4K alpha kinase activity; P48426; PI5P4Kalpha enzyme, ADP-Glo luminescence, 60 min; stronger effect = lower value; max response, %; 330,000 compounds, 1.2% hits; active = max response of -50% or lower; inconclusive = between -30% and -50%; inactive = -30% or higher; also: value at the top dose of about 77 µM
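qHTS, 1536-well: enzyme/substrate mix, compound by pin tool, 5 microM ATP final; RT 60 min; ADP-Glo reagents 1 (45 min) then 2 (30 min); luminescence.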
Each line names hits and unclear results; the compound was inactive in the other large screens; ! = a repeat was not active. Hits are enriched below; roughly 2.8% of the tested compounds scored in any of these assays. Unless noted, calls follow the shape of the dose curve; as a rule, active = well fitted curve in the direction sought with a large enough effect; inconclusive = small, poorly fitted or top-dose-only effect, or another doubt; inactive = no such curve, though single readings can be large; an effect the other way counts as inactive or inconclusive.

CCOc1cc(N2CCCC2)ccc1[N+](=O)[O-]	none
O=c1c2c(-c3ccc(Cl)cc3)csc2ncn1/N=C/c1cccc([N+](=O)[O-])c1O	PI5P4K alpha inh -70.7
COc1ccc2c(CC(=O)OCC(=O)Nc3ccc(C)cc3)coc2c1	POLH inh 20µM, POLI inh inconclusive, Pol kappa inh inconclusive (no result: POLB inh)
CCN(C(=O)CSc1nnc(-c2cc(OC)c(OC)c(OC)c2)o1)c1ccccc1	POLI inh inconclusive, Pol kappa inh inconclusive, POLB inh 10µM (no result: WRN helicase inh, PI5P4K alpha inh)
CN(C)c1ccc(/C=C/N2C=CCc3c2ccc2ccccc32)cc1	POLI inh inconclusive, Pol kappa inh 50.1µM (no result: POLH inh, WRN helicase inh, POLB inh, PI5P4K alpha inh)
CCCCC(=O)NC(=S)Nc1c(C)cc(Br)cc1C	none
CN(C)c1ccc(-c2ccc3ncnc(N(C)Cc4ccco4)c3c2)cc1	none (no result: POLH inh, WRN helicase inh, POLI inh, POLB inh, PI5P4K alpha inh)
O=C(COC(=O)c1cc(S(=O)(=O)N2CCc3ccccc3C2)ccc1Cl)NCc1ccco1	POLH inh 20µM, WRN helicase inh inconclusive, POLI inh inconclusive, Pol kappa inh inconclusive, POLB inh 39.8µM, PI5P4K alpha inh inconclusive
CCOC(=O)CNC(=O)Nc1cc(C(=O)NCc2ccc(C(C)C)cc2)ccc1N1CCCC1	none (no result: WRN helicase inh, PI5P4K alpha inh)
CN(N=O)c1ccc(/C=C2\C=Cc3ccccc32)cc1	none (no result: POLH inh, WRN helicase inh, POLB inh, PI5P4K alpha inh)
N#CC(C#N)=NNc1ccc2cn[nH]c2c1	PI5P4K alpha inh -64 (no result: POLH inh, POLI inh, Pol kappa inh, POLB inh)
COc1ccc(-n2c(=O)c3c4c(sc3n(Cc3ccc(F)cc3)c2=O)CN(C(C)=O)CC4)c(OC)c1	none (no result: WRN helicase inh, PI5P4K alpha inh)
Cc1ccc(NC(=O)NNC(=O)COc2ccc3ccccc3c2)cc1	POLI inh inconclusive, POLB inh 79.4µM
COc1ccccc1-n1c(SCC(=O)N2CCOCC2)nc2ccccc2c1=O	none
Cc1ccc(C)c(N(CC(=O)NCCSCc2ccco2)S(C)(=O)=O)c1	POLH inh 22.4µM, POLI inh inconclusive, Pol kappa inh 79.4µM, POLB inh 28.2µM, PI5P4K alpha inh inconclusive
CC(/C=C1\SC(=S)N(CCCC(=O)Nc2ccc(C(=O)O)cc2)C1=O)=C\c1ccccc1	POLH inh 32µM, POLI inh inconclusive, POLB inh inconclusive, PI5P4K alpha inh inconclusive
O=C(CCCN1C(=O)c2ccccc2C1=O)Nc1sc2c(c1C(=O)NCc1ccco1)CCC2	POLI inh inconclusive, POLB inh 20µM (no result: PI5P4K alpha inh)
NC(=O)CC(NC(=O)c1ccccc1)c1ccc(NCCCN2CCCC2=O)c([N+](=O)[O-])c1 (stereo unspecified)	POLI inh inconclusive, POLB inh 79µM
CCc1cccc(NC(=O)Cn2c(C(=O)OC)cc3occc32)c1	none (no result: WRN helicase inh, PI5P4K alpha inh)
COc1ccc(NC(=O)CCC(=O)Nc2nnc(CC(C)C)s2)cc1Cl	none
O=C(CNC(=O)c1ccc2c(c1)OCO2)N/N=C/c1cc(Br)ccc1O	POLB inh 45µM
CN(C)c1ccc(-c2c(C3C4C=CCCC4(C)C(=O)N3Cc3ccccc3)ccc3ccccc23)cc1 (stereo unspecified)	none (no result: POLH inh, WRN helicase inh, POLB inh, PI5P4K alpha inh)
O=C1/C(=C\c2ccncc2)CCc2ccccc21	POLH inh inconclusive, POLI inh inconclusive (no result: POLB inh)
Oc1ccc(/C=C/c2cc(O)cc(O)c2)cc1	POLI inh inconclusive, Pol kappa inh 14µM!, POLB inh inconclusive
CCCCC1=CC2=C(c3ccco3)C(=O)C(C)(OC(=O)c3ccc(OC)cc3)C(=O)C2=CN1Cc1ccc(OC)cc1 (stereo unspecified)	POLB inh 45µM (no result: POLH inh, WRN helicase inh, POLI inh, Pol kappa inh, PI5P4K alpha inh)
C=CCSc1ncccc1C(=O)O	POLI inh 100µM (no result: PI5P4K alpha inh)
COc1cc(/C=C2/SC(=S)N(CCC(=O)Nc3ccc(C(=O)O)cc3)C2=O)cc(OC)c1OC	POLH inh 56µM
O=C(O)c1cccc(NC2=C(Cl)C(=O)c3ccccc3C2=O)c1	POLH inh 79.4µM, POLI inh inconclusive, PI5P4K alpha inh -68.9
O=C1c2cccc3c(O)ccc(c23)C(=O)N1c1ccc(Cl)cc1	WRN helicase inh inconclusive, POLI inh inconclusive, PI5P4K alpha inh inconclusive
COc1ccc(N2CCN(S(=O)(=O)c3ccc(-n4cnnn4)c(C)c3)CC2)cc1	POLH inh 32µM, WRN helicase inh inconclusive, POLI inh inconclusive, Pol kappa inh inconclusive, POLB inh 28µM
O=C(N/N=C/c1ccc([N+](=O)[O-])o1)c1ccccc1NS(=O)(=O)c1cccs1	POLH inh 56.2µM, POLI inh 39.8µM, POLB inh inconclusive, PI5P4K alpha inh -57.3
CCN(CC)c1cc(C)c2cc(NC(=O)c3ccc(OC)c(OC)c3)ccc2n1	POLI inh inconclusive, Pol kappa inh inconclusive, POLB inh 12.6µM (no result: WRN helicase inh, PI5P4K alpha inh)
CC1=NN(c2ccccc2)C(=O)C1	POLI inh inconclusive
CCOc1ccccc1NC(=O)c1nnn(CC(=O)Nc2ccc(OC)c(OC)c2)c1N	POLI inh inconclusive (no result: WRN helicase inh, PI5P4K alpha inh)
Oc1ccccc1C=Nc1cccc2ccccc12	none
CCOC(=O)C(C)C(C)=O (stereo unspecified)	POLH inh inconclusive, WRN helicase inh 16µM, Pol kappa inh inconclusive (no result: POLB inh)
O=C(O)C1Nc2c(C(F)(F)F)ccc(Cl)c2C2C=CCC12 (stereo unspecified)	POLH inh inconclusive, POLI inh inconclusive, POLB inh 45µM
CCc1ccc(NC(=O)CC2C(=O)N(c3ccc(Cl)cc3)C(=O)N2C2CCCC2)cc1 (stereo unspecified)	POLI inh 89.1µM, Pol kappa inh inconclusive (no result: WRN helicase inh, PI5P4K alpha inh)
O=C(COc1ccc(/C=N/NC(=O)c2cccnc2)cc1)Nc1ccccc1	POLH inh inconclusive, POLB inh 32µM
COc1cccc(/C=C(/C#N)c2ccc(F)cc2)c1OCc1cccc(C(=O)O)c1	POLH inh inconclusive, POLI inh inconclusive, POLB inh 39.8µM
O=C(CN1C(=O)CC(c2ccco2)Sc2ccccc21)Nc1ccc(OC(F)(F)F)cc1 (stereo unspecified)	none (no result: WRN helicase inh, PI5P4K alpha inh)
COc1cc(-c2oc3cc(O)cc(O)c3c(=O)c2OC[C@@H]2OC(O[C@@H]3O[C@@H](C)[C@H](O)[C@@H](O)[C@H]3O)[C@@H](O)[C@H](O)[C@@H]2O)ccc1O (stereo partly specified)	none (no result: POLH inh, WRN helicase inh, POLI inh, POLB inh, PI5P4K alpha inh)
Cc1ccc(NC(=O)c2cc3c([nH]c2=O)CC(c2ccccc2)CC3=O)cc1 (stereo unspecified)	none (no result: POLH inh, WRN helicase inh, POLB inh, PI5P4K alpha inh)
S=c1[nH]nc(NC2CCCCC2)s1	PI5P4K alpha inh -69.9 (no result: POLI inh, Pol kappa inh, POLB inh)
CN(C)c1ccc(/C=C/c2ccnc3c(Cl)cccc23)cc1	none (no result: POLH inh, WRN helicase inh, POLB inh, PI5P4K alpha inh)
COc1ccc(CNc2nc(NCc3ccc(OC)cc3)c3ncn(C4CCCCC4)c3n2)cc1	none (no result: POLH inh, WRN helicase inh, POLI inh, POLB inh, PI5P4K alpha inh)
CCCCNC1=CC(=O)C(=O)c2ccccc21	POLH inh inconclusive, POLI inh inconclusive
